In all, about 59,000 sequences were measured (the read-out: median about -0.00055, lowest 2% from about -2 on). Shown is part of a subset that was picked to be rich in the lowest values.
assay: Identification of proteins required for the processing of the EWS-FLI1 nascent transcript; settings: TC32 Ewing sarcoma NR0B1-luc vs CMV-luc (EWS-FLI1 target promoter against control promoter), 48 h; screened at 20 nM (by protocol);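 note: robust z of luciferase light less the median z of siRNAs with the same seed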
How it was run: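 Readout: OneGlo luminescence, 48 h post-transfection, TC32-NR0B1-luc vs TC32-CMV-luc in parallel. siRNA 20 nM final, RNAiMax lipid, 600 cells/well; z-score-MAD transformed, then seed-adjusted.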

Point of comparison: UCGUCUUCGCUUUAUAUCC against EFR3A, seed-corrected z-score -3.4. Against it:
- UCCCGUUCAAUCUCCCACC against RNF113B — higher, -0.595
- UCCAUGGUACUUCUUAUGC against TMEM127 — higher, -2.9
- UUGGGAGCGAUAACACGAC against C19orf53 — higher, -0.418
- AGAUCUACUAGUUCUUGUG against LRCH1 — higher, 0.758
- ACAGUGGUGAACGUGAUGC against JPX — higher, -2.26
- UUGGUAGUAGAUCAUAUGC against STXBP3 — higher, -0.0771
- UUUUCUUGCGUUUAUGUGG against C11orf57 — higher, 0.448
- AGUGAUGAAAGCAAAGUAG against KCNK16 — higher, 0.908
- UUUCAUCUCACCUUUAUUG against RPL23P5 — higher, -2.17
- UUCUGAUCCUGGAUGUUGC against R3HDM1 — higher, 0.205
- AGACGUUCCAUUCAUAUCU against RBMY1F — higher, 0.399
- AUGGUCUUCACUCUUGUGC against CCR9 — higher, -3.14
- UGUGUUUAACCAGAGAUCC against RXRG — higher, 0.625
- UGACCGUUUCGGAUGAUGG against ATP2B4 — higher, 0.168
- UAGCUGUCGAACACCCAGG against PDDC1 — higher, 1.63
- UCAGUUUGCAAUUAGGCAG against LOC113230 — higher, 0.933
- UACCAGCUCACUGACAUGG against OR8B4 — higher, 0.0124
- UGCAUGACAAACAAAUUCC against GATAD1 — higher, 0.136
- UCCAGUUGUAGUUCGGCAG against KISS1 — higher, -2.32
- UCAGGUUGAUGAAAUGGGC against PRDM15 — higher, -0.519
- UGAGCACAGAAAGUGGACC against SNRPD2P1 — higher, -0.553
- ACAUCCUUAAGAAAUAUGG against PLEKHA2 — higher, -0.563
- AAAGCGUAGAAAAUAUCCC against DNAH5 — higher, -0.0906
- UCAGUAUGAAGAGCAACAG against MCM2 — higher, -0.317
- UACCUCUUAAUAAGAUCUG against ATP8A2 — higher, 0.0625
- UUUCGGAAAUCUAGGCUGG against KANSL1 — higher, 1.62
- UUGAUAUAAACUCUGACAC against PDE4D — higher, 0.567
- AUCGGUAGCAGUGAACAUG against LPP — higher, -0.942
- UAUAUUAGCGGUAACGGUG against RPL15P3 — higher, -2.66
- UCUGUUACAAUUGUUCCAC against ETF1 — higher, -0.812
- UUUCUCAUCAAAGAACUCC against PPP2R1A — higher, -0.546
- AAGCUUUAUACUUUCCACC against OR7G3 — higher, -0.496
- AUUCGAACAACAUUUCUUC against ANOS1 — higher, -0.592
- UCUCGAACCUGGAGAAUGC against FAM109B — higher, 0.134
- UGUGCACUAAUGCGAAUCG against MYO5C — higher, -0.13
- UCUGCUUUGUCUCUCAGCC against FAM92A1 — higher, -2.84
- UUCUGGAUGUGGUAGGGCC against ACSBG1 — higher, 0.963
- UCUGUUCGAAAGUCAAAGC against SRBD1 — higher, -0.955
- UGAGUUGCAGUCCUCCACG against C9orf173 — higher, -2.17
- UUCGUAAUAAAGGAUCCAG against NF1 — higher, 0.124
- UAUGCGCAGAUGUUACUCG against PAICS — higher, 0.0926
- UUCACUUUCAGAUCGGGAC against C18orf25 — higher, -1.35
- UUUAAGUCAAAUCUUGUCC against WTIP — higher, -0.633
- UAUUUACCAGGCUCUGUGG against FAM47A — higher, 0.667
- UGCUGCAUGACAUCCACCC against SORBS3 — higher, 0.835
- AGGGUAGAAAGAGUCGUCC against ANKRD33B — higher, -2.3
- UUUUCGAUCAUCACCACAC against YWHAQ — higher, -0.216
- UUGGAGUUCAGGAUCCUCU against MYO19 — higher, 0.563
- UCGGUUGAAACAUUUGUGG against IPO11 — higher, 0.941
- UAUGUAACUUUGAUGAGAG against CEACAM22P — higher, 0.0194
- AUCCUUGUACAUGCAGUCC against ELL — higher, -2.16
- AUAAAACUCAUCUGAGUCC against CYP11B2 — higher, 0.754
- AAAGCUAACAUAUUGUAGU against MSGN1 — higher, -0.0625
- UUUCCGAUAGAUUGACUGC against SMPX — higher, 0.0624
- UUUCAUCUCAUCGAGGAAG against LDOC1 — higher, -2.02
- UUCUCACUCAUGUUGCCUC against ZNF768 — higher, 0.198
- UACGGUCACUGAUAGUUGG against CYP17A1 — higher, -0.42
- UACCGGAAAGACAAGAUAG against CRYBG3 — higher, 0.146
- UGUAGCUGAAGAAUAUUCC against ZBTB24 — higher, -2.4
- UCUUAUUGAAAAUCUCAGC against NR1H4 — higher, 0.518
- UGUCUAACAAAUGUGGAGC against ZNF548 — higher, 0.841
- UCUGGUGUACAAGUAGUCC against FICD — higher, 0.433
- UCUCCUCAAAGCACCAGCC against LOC653712 — higher, -0.019
- AAAGUAGCAUCGUCUGUCU against GSC — higher, 0.704
- UUUGAGUAGAGCAGCAUCC against SENP3 — higher, -2.41
- AUACUGGUUAGAAUCAGAC against EVI5 — higher, -0.0438
- AAUGAAGCAGUUCAUAAGC against ST3GAL6 — higher, 0.107
- UUACGUUCAACCUUAGAUC against PHLPP1 — higher, 0.355
- UUUAGUUCACCCUGAAUCG against NUP54 — higher, -0.0579
- UAAGUACUCUCAACACUGC against PIN4P1 — higher, 0.00579
- AGCUUGUAAACACUUCUGC against RGN — higher, -2.52
- UUUGAGUCUAGUGGGAUAG against SLC22A10 — higher, 0.479
- UAUAGAUGCGAAUCCUUUC against C17orf97 — higher, -0.421
- AAAGCUGCAACUGCCUCCC against C2orf48 — higher, -2.61
- UAAGUCGAACCUUAUCUCC against AIM2 — higher, -0.16
- UAGAAUAAAAUACCGAAUG against SNRPD1 — higher, -1.88
- UUUGUCUCAAGAAUUAUCA against SPTSSA — higher, 0.0457
- UUGAUUCUCGGGUCUUUGG against FAM71F2 — lower, -12.6
- UUUGAUUAAAAGGUCUCUG against PIGX — higher, -1.29
- UGAGAUGAACUGAUCUUGC against OR10W1 — higher, 0.324
- UCAGGUUUAAGAGGUAUGC against TRAM2 — higher, 0.485
- UCCAGUUGCACUUCUGUCC against CGREF1 — lower, -3.65
- UGUAUACAAAGAGACAAUC against TAS2R5 — higher, 0.728

— PubChem BioAssay AID1159506 (National Center for Advancing Translational Sciences (NCATS), 2015)
